# Neddyl block: inhibitors of cullin neddylation, primary screen, biochemical, TR-FRET, uHTS, NAE and Ubc12 | NEDD8-conjugating enzyme Ubc12 (Homo sapiens) + NEDD8-activating enzyme E1 regulatory … | AID 651699, 2012 | inhibition, % at 25 µM | 0.58% of 360,000 active; in the data active = inhibition above about 36%
# Target sequence (P61081 whole entry, looked up): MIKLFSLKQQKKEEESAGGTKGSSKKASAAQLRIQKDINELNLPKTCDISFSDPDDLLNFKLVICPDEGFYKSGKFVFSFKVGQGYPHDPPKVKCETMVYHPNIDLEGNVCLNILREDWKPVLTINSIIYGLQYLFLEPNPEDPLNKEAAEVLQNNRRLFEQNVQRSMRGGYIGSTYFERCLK
# Target sequence (Q13564 whole entry, looked up): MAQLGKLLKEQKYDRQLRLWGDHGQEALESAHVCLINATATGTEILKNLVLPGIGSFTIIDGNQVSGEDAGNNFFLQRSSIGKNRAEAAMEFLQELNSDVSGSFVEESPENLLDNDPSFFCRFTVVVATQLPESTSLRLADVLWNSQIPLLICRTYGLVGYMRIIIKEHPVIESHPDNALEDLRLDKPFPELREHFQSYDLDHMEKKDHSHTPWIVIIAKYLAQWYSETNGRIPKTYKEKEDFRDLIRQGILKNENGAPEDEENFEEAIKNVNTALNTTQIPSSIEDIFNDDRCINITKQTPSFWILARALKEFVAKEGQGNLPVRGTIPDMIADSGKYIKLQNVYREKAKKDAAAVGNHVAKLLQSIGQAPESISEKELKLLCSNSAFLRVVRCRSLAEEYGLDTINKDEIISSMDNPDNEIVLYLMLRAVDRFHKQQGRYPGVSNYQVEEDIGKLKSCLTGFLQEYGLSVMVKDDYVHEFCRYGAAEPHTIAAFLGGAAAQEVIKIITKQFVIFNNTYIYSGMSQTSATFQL
# Vif imaging: HIV Vif self-association inhibitors, primary screen, imaging, HEK293T, single point. HEK293T cells, Vif self-association by quenched fluorescence, 24 h. inhibition, % at 7.49 µM. 0.35% of 340,000 active. AID 602346, 2012; in the data active = inhibition above about 50%, passing the limit was not always enough; inconclusive = no clear call, values can overlap the other calls; inactive = below about 31%
# INS-1E GSIS act: GLuc luminescence reporter in INS-1E cells, primary screen for activators of glucose-dependent secretion of insulin; activation, % at 16.6 µM; AID 743287, 2014; 0.61% of 370,000 active; INS-1E GLuc reporter insulin secretion, 2-3 h;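 active = lowest replicate activation of at least 40%, so every replicate reaches that level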;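 note: 0% = median of neutral control wells and 100% = median of IBMX positive control wells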
# dFosB activator: activators of delta FosB homodimer, primary screen, biochemical, fluorescence polarization, TAMRA-CDK5 oligo, single point | purified delta FosB; percent of positive-control signal above neutral wells | Protein FosB (Mus musculus), P13346 | activation, % at 25 µM | AID 493131, 2011 | 0.99% of 340,000 active;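 active = mean activation above about 17%, with every replicate also reaching it, limit read from the data, passing the limit was not always enough; inconclusive = only one of the two conditions met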
# Bfl-1 A1 inh: caspase 3/7 activation in MEF A1-2A-BIM cells, primary screen, A1 inhibitor project, cell-based, luminescence, HTS | Caspase-Glo 3/7 luminescence, 3 h; percent of clofoctol response, vehicle zero | caspase activation, % (no concentration beside the values) | 0.066% of 330,000 active | AID 2462, 2010;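 active = over half of replicate activation scores above 10%, or exactly half above 10 with the replicate mean above 10; inconclusive = replicate mean below 10 yet half the replicates above 10; inactive = over half of replicates below 10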
# * = called active by the depositor; ? = inconclusive; . = no result shown; ! = a repeat was not active. The list is not random: actives were taken first. Their share in the collection is about 1.9%.
SMILES,Neddyl block,Vif imaging,INS-1E GSIS act,dFosB activator,Bfl-1 A1 inh
O/N=C/c1ccc2cccc(OCc3ccccc3)c2n1,.,-5,5,-9,0
CC(C)NC1=C(Cl)C(=O)c2ccccc2C1=O,-80,63*,.,-5,-2
O=C(C(=O)N(C1CCCCC1)C1CCCCC1)c1ccccc1,-29,.,73*,.,.
CCN(CC)CCNC(=O)c1cn(CC)c2cc(N3CCN(C)CC3)c(F)cc2c1=O,47*,5,16,5,1
CNC[C@H]1Oc2ccc(NS(C)(=O)=O)cc2C(=O)N(C)C[C@H]1C,.,.,4,.,.
C[C@H](O)C#Cc1ccc2c(c1)O[C@@H](CN(C)C(=O)Cc1ccccn1)[C@H](C)CN([C@H](C)CO)S2(=O)=O,.,.,23,.,.
CN1CCN(C(=O)C[C@@H]2C[C@H]3c4cc(NC(=O)Nc5ccc(C(F)(F)F)cc5)ccc4O[C@H]3[C@@H](CO)O2)CC1,.,.,-4,.,.
O=c1c(C(c2ccccc2)c2c(O)sc3ccccc3c2=O)c(O)sc2ccccc12,-52,1,56*,0,1
COc1cccc(NC(=O)N(C)C[C@H]2Oc3cc(-c4ccccc4F)ccc3S(=O)(=O)N([C@@H](C)CO)C[C@H]2C)c1,.,.,2,.,.
CCCCc1c(-c2cccc(OC)c2)ncn1CCc1ccccc1OC,2,.,80*,.,.
COc1cccc(-c2ccc(C#N)c(=O)[nH]2)c1,59*,0,7,-3,-1
CC(=O)Nc1ccc2nc(NC(=O)COc3ccccc3)sc2c1,5,-4,12,-1,0
C[C@@H]1CN([C@H](C)CO)C(=O)c2cc(Br)cnc2O[C@H]1CN(C)CC1CCCC1,.,.,-1,.,.
COc1ccc(C=NNc2ccc([N+](=O)[O-])cn2)cc1,4,-1,.,-4,.
CCN1CCN(c2ccc(S(=O)(=O)N3CCCCC3)cc2NC(=O)/C=C/c2ccc(F)cc2)CC1,10,-1,-20,-15,1
Cc1ccc(C(=O)Nc2ccccc2N2CCCCC2)cc1,15,-10,-2,4,1
CCOCCCNC(=O)c1ccc(Cn2c(=S)[nH]c3c([nH]c4ccc(OC)cc43)c2=O)cc1,-13,1,2,-1,0
COc1ccc2c3c([nH]c2c1)[C@@H](CO)N(Cc1ccccc1)CC31CN(C(=O)c2cccnc2)C1,.,.,-10,.,.
Cc1cc(C)c2sc(N(CCCN(C)C)C(=O)c3ccc(S(=O)(=O)N4CCCc5ccccc54)cc3)nc2c1,5,-7,-40,-11,0
COc1cccc2sc(Nc3nc4ccc(NC(C)=O)cc4s3)nc12,.,-8,6,35*,-2
O=S(=O)(c1ccccc1)N1CCCCN2[C@H](CO)[C@H](c3ccc(-c4ccccc4)cc3)[C@H]2C1,.,.,-15,.,.
OC[C@H]1Nc2ccc(C#Cc3ccc(F)cc3)cc2[C@H]2[C@@H]1CCN2Cc1ccc2c(c1)OCO2,.,.,4,.,.
Cc1ccc(NC(=O)CN(C)C(=O)COc2cccc3cccnc23)cc1,13,-3,40*,-10,1
CC(C)[C@@H]1CC[C@@H](C)C[C@H]1OC[B-](F)(F)F,.,.,69*,.,.
C[C@H](CO)N1C[C@H](C)[C@H](CN(C)C(=O)c2ccccn2)Oc2ncc(C#Cc3ccccn3)cc2C1=O,.,.,12,.,.
SMILES,Neddyl block,Vif imaging,INS-1E GSIS act,dFosB activator,Bfl-1 A1 inh
C[C@@H]1CN([C@H](C)CO)C(=O)Cc2cc(NC(=O)c3ccncc3)ccc2O[C@H]1CN(C)S(=O)(=O)c1ccc(Cl)cc1,.,.,22,.,.
CCCC(=O)Nc1ccc2c(c1)OC[C@@H](C)N(C(=O)Cc1cccnc1)C[C@@H](C)[C@H](OC)CN(C)C2=O,.,.,-2,.,.
Cc1ccc2c(c1)c1c3n2CCCNC3CCC1 (stereo unspecified),4,14,.,0,-1
CCc1ccc(/C=C2/Sc3ccccc3N(CC(=O)NCCCN3CCOCC3)C2=O)cc1,-11,-5,-7,-4,-1
CCN(CC)CCOC(=O)c1ccc(N/C=C(/C#N)c2nc(-c3cc4ccccc4oc3=O)cs2)cc1,22,58*,6,39*,2
COc1ccc(Nc2c3ccccc3nc3ccccc23)cc1,-10,-2,25,60*,0
CCN=c1scc(-c2ccc3c(c2)NC(=O)CO3)n1N=C1CCCC1,-5,54*!,8,-5,0
CCOc1ccc(NC(=O)C2CCCN(S(=O)(=O)c3ccc4[nH]c(=O)ccc4c3)C2)cc1 (stereo unspecified),-12,6,14,15,0
CN(c1ccccc1)c1nc(N)c(C#N)c(CC#N)c1C#N,0,-1,66*,-8,0
COc1ccc(CSCC(=O)N/N=C/c2ccc(OCC(=O)N3CCCCC3)cc2)cc1,-8,-9,0,-3,0
CC(O)CSc1nc2c(c(=O)[nH]c(=O)n2C)n1Cc1ccccc1 (stereo unspecified),-4,8,44,-8,0
COc1ccc(NC(=O)COc2ccc3c(C)cc(=O)oc3c2)cc1S(=O)(=O)N1CCCCC1,43*,-15,0,5,0
CCCN1C[C@H](C)[C@H](OC)CN(C)C(=O)c2ccc(NC(=O)c3cccc(F)c3)cc2OC[C@@H]1C,.,.,1,.,.
CO[C@H]1CN(C)C(=O)c2ccc(NC(=O)C3CC3)cc2OC[C@H](C)N(C(=O)C2CCCCC2)C[C@@H]1C,.,.,6,.,.
COc1cc(/C=C2/NC(=O)N(CC(=O)Nc3ccc(C)cc3)C2=O)ccc1Oc1ccc([N+](=O)[O-])cn1,5,10,8,18*,1
Cc1cc(C(=O)N2CCN(c3ccc([N+](=O)[O-])cc3)CC2)c(C)o1,-43,-33,-14,-3,0
CCCOc1ccc(-c2nc(C#N)c(N3CCN(C)CC3)o2)cc1,46*,14,.,-8,0
Cc1csc(SCC(=O)Nc2cccc3nsnc23)n1,46*,-11,.,-1,?
Cc1ccc(NN2C(=O)C=C(c3ccc(Cl)cc3)C2=O)cc1,5,3,.,-3,11*
COc1ccc(NC(=O)Nc2nnc(-c3cccs3)s2)cc1,10,4,-12,-5,-2
CCOc1ccc(N2C(=O)CC(N3CCc4ccccc43)C2=O)cc1 (stereo unspecified),-5,81*,.,3,1
Cc1cc(NS(=O)(=O)c2ccc(NC(=O)C(C)Oc3ccc(Cl)cc3)cc2)no1 (stereo unspecified),-5,-5,5,3,1
COc1ccc(C2=Nn3c(nnc3-c3ccccc3F)SC2)cc1OC1CCOC1 (stereo unspecified),-11,-2,45*,-12,-1
C[C@@H]1CCCCO[C@H](CN(C)S(=O)(=O)c2ccccc2)[C@H](C)CN([C@@H](C)CO)C(=O)c2cc(NC(=O)c3ccncc3)ccc2O1,.,.,-12,.,.
O=C(CSc1ccc(-c2ccc(F)cc2)nn1)NCC1CCCO1 (stereo unspecified),-4,2,-8,-6,0

# Compound activity deposited in PubChem BioAssay by several laboratories.
